# From PubChem BioAssay (NCI)
# About 83,000 compounds went through this panel and 20% of them were active in at least one assay; those are over-represented in the sample as a whole.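 Activity criterion: percent growth below 10, measured after cells in 96-well plates were exposed to a single compound concentration for 48 hours.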 Unmarked numbers belong to inactive results. Activity calls are given as the source filed them.
# Tested on: HL-60(TB) leukemia
# Experiment: NCI-60 one-dose screen, 48 h (100 = growth as untreated, 0 = no growth, -100 = all killed)
# Conditions: 10 µM unless noted
row,Compound,growth
1,O=C(N/N=C/c1coc2ccccc2c1=O)c1cc2oc(-c3ccccc3)cc2[nH]1,99%
2,Cc1ccc(Nc2nc(N)nc(CSCC(=O)NN)n2)cc1,20.5%
3,CCOC(=O)c1c(C)nc2c(c1N)/C(=C/c1ccc(OC)cc1)C(=O)N2Cc1ccccc1,45.8%
4,Cc1c(-c2ccc(C3CCCCC3)cc2)nc2ccc(F)cc2c1C(=O)O,24.8%
5,CC(C)c1cc(C(=O)O)c(O)c(C(C)C)c1.CC(C)c1cc(C(=O)O)c(O)c(C(C)C)c1.[Mn],94.2%
6,Cc1ccc(S(=O)(=O)c2c(COC(=O)c3cccc(C)c3)c(-c3ccccc3)nn2C)cc1,30.2%
7,Cc1cc(NCc2cc(Nc3ccnc4cc(Cl)ccc34)ccc2F)nc(N2CCCC2)n1,-59.5% (active)
8,S=c1cc(S)c2cc(Br)ccc2[nH]1,101%
9,Cc1ccc[n+](CC(=O)c2cccc3ccccc23)c1,96.9%
10,COC(=O)Nc1nc2ccc(C3(c4ccc(F)cc4)OCCO3)cc2[nH]1,-25.1% (active)
11,Cc1cc(C)n(Nc2nc3ccccc3[nH]c2=O)c(=O)c1C#N,102%
12,Cc1nc(C)c(-c2nn3c(-c4cccc(F)c4)nnc3s2)s1,107%
13,COc1cc(C(O)C2C(=O)OCC2C2(c3ccc4c(c3)OCO4)SCCCS2)cc(OC)c1OC (stereo not given),91.8%
14,COc1ccc(N(C)c2nc(Cl)nc3ccn(C)c23)cc1,-35.3% (active)
15,CSc1nc(=S)c2nc(SC)n(-c3ccccc3)c2[nH]1,110%
16,CC(C)/C=C/CC[C@](C)(O)[C@H]1CC[C@]2(C)[C@@H]1CC[C@@H]1[C@@]3(C)C/C(=C/c4cccc(C(F)(F)F)c4)C(=O)C(C)(C)[C@@H]3CC[C@]12C,92.9%
17,COCCn1cc(-c2csc(-c3cn(C)c4ccc(F)cc34)n2)c2cccnc21,84.7%
18,NS(=O)(=O)c1ccc(N/C=C/C(=O)c2cc3ccccc3oc2=O)cc1,100%
19,CNC1=C(Br)C(=O)c2c(C(=O)OC)c(C)nc(C)c2C1=O,24.5%
20,NCCCN(CCCN)CCCNCc1c2ccccc2c(CNCCCN(CCCN)CCCN)c2ccccc12,100%

row,Compound,growth
1,C[C@]12CC[C@H]3[C@@H](CC=C4C[C@@H](O)CC[C@@]43C)[C@@H]1CC[C@@H]2C(=O)C/C=N/O,78.9%
2,C=C(c1ccc(OC)c(/C=C/C(=O)c2ccc3c(c2)OCO3)c1)c1cc(OC)c(OC)c(OC)c1,10.3%
3,Cn1ccnc1C(=O)/C=C/c1ccc(CC(=O)Nc2ccc(F)cc2)cc1,18.8%
4,Cc1c(Cl)cc(Cl)c(N)c1Cl,102%
5,Cc1cc([N+](=O)[O-])c(C)cc1C(=O)O,107%
6,N#Cc1c(N2CCOCC2)nc2sc3cc(Cl)ccc3n2c1=N,107%
7,O=C(CCl)NC1c2ccccc2Oc2ccccc21,78.4%
8,COc1cc(OC)cc(C2C3=C(COC3=O)Nc3cc(OC)ccc32)c1 (stereo not given),1.71% (active)
9,CCCCCC(=O)Oc1ccc(/C(=C(/C)Cc2ccc(OC)cc2)c2ccc(OCCCN(C)C)cc2)cc1,62%
10,CC(C)c1ccc(C(=O)Nc2sc3cc(O)ccc3c2C#N)cc1,-6.25% (active)
11,COc1ccc(OC)c(Nc2nc3nonc3nc2Nc2cccc(Br)c2)c1,-14.1% (active)
12,COc1ccc(CNC(=O)c2c(C)n([O-])c3ccc(OC)cc3[n+]2=O)cc1,92.5%
13,COc1cccc2c(=O)c3c(sc12)c(NCCCNCCO)nc1ccccc13,59.8%
14,O=C(/C(=C/c1ccc([N+](=O)[O-])cc1)SCc1ccc(F)cc1)c1ccc(F)cc1,68.8%
15,Nc1nc(-c2cccnc2)nc2c1sc(=S)n2-c1ccccc1,99.3%
16,CCCc1nc(C(C)(C)O)c(C(=O)O)n1Cc1ccc(-c2ccccc2-c2nn[nH]n2)cc1,107%
17,Cn1ncc2c(=O)nc3c(-c4ccccc4)n[nH]n3c21,107%
18,O=S(=O)(c1ccc(OCCO)cc1)c1ccc(OCCO)cc1,-0.844% (active)
19,CCN(CC)c1ccc(N=Nc2cc(Cl)ccc2Cl)c(NC(=O)CCC(=O)O)c1,119%
20,Cc1scc2c1N(C(=O)CN1CCN(C)CC1)c1ccccc1NC2=O,121%
